Measured values from the supplement of paper PMC3334620.
In all, about 33,000 sequences were measured (“E-score (-0.5 to 0.5)”: median about -0.012, highest 2% from about 0.27 on). The list comes from a sample in which the highest values are over-represented; it also holds similar and randomly drawn sequences.

biological target: T1, Vhr1 (UniProt P40522); test: PBM E-score (8-mer binding enrichment) (E-score (-0.5 to 0.5)); higher = stronger / more preferred TF binding; settings: protein concentration: 200 nM; construct: GST-full length
T1 sequence: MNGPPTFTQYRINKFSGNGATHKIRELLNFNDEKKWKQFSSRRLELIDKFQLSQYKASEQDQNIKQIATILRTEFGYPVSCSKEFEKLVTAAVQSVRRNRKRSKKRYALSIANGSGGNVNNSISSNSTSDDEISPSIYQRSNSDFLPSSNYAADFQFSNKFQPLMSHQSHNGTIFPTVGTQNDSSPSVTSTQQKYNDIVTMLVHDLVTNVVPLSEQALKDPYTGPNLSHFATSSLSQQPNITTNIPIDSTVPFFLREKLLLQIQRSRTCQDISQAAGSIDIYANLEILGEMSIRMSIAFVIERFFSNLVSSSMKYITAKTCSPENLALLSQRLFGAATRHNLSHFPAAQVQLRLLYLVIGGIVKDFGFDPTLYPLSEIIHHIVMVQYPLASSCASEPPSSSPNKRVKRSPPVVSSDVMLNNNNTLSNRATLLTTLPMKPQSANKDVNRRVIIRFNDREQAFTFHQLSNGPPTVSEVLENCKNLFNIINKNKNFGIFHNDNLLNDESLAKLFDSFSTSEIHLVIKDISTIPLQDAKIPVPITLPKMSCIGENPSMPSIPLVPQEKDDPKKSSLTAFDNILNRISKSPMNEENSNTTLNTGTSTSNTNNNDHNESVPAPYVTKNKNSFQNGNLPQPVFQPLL
Protocol: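 Universal 'all 10-mer' protein binding microarrays (Agilent AMADID 015681) probed with GST-tagged S. cerevisiae TFs (full-length or DBD) made by in vitro transcription/translation (PURExpress), about 100-200 nM. Bound TF was detected with fluorescent anti-GST. Each ungapped 8-mer (which stands for itself and its reverse complement) is scored by the PBM enrichment score (E-score), a modified Wilcoxon-Mann-Whitney statistic from -0.5 to +0.5, computed with the Universal PBM Analysis Suite. Scale: above 0.35 generally sequence-specific binding.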

Sequence	PBM E-score
CGCGAGTC	0.355
ACTGACAC	0.0369
ATGGTATC	0.287
GCCACCAC	-0.0307
ACTCAATC	0.293
GATCCCTA	-0.0993
AAGGGGCG	-0.0512
CAGTCACA	0.348
ATGTATCA	0.267
GATGATCC	0.0747
AACTCATC	0.209
AACTCCTC	-0.268
CCTCATGC	0.0272
ACAGTTGG	-0.02
CCTTCGCC	-0.031
AGTCACCA	0.426
AGAATCAC	0.228
CGTCAGCC	0.044
ATAGGAAG	0.0182
TCGAGTAA	0.0538
ATGGGCTC	0.272
CAGTCGGA	0.0502
ACCCATAG	0.0609
CATTCACG	-0.114
CGTATACG	0.107

Sequence	PBM E-score
AAAGGCGT	-0.19
TATCATGA	0.189
CATCATCG	0.16
GAATCATA	0.397
GCATTGAC	-0.0613
ACCCGCGA	0.144
TAGTCACA	0.394
CGGCTCGC	0.0809
CTAGTATA	0.0509
AACGACGC	-0.0318
CCGATTTC	-0.129
AATCATAC	0.4
CGAGTCGC	0.34
CGAGCTCA	0.144
GGAGAAAA	-0.292
CCGGCCGC	-0.048
TGGTCTAA	-0.0689
ACTCAGTG	0.245
CGTGATTA	0.236
CGGGTGAC	0.143
CATCATCC	0.119
CGCACACA	0.134
AGGACTAA	0.054
CTAGTCAC	0.34
AAGTGTGT	0.0443

Sequence	PBM E-score
GGCCACTA	-0.00131
AGTCGCCA	0.233
AAGTTGTG	-0.00706
CTCGTGAC	0.273
TCGCTGAA	0.0432
GACTAACA	0.354
AAGCAAGT	-0.0526
ATCCGGAC	-0.192
CGTAGTCC	-0.0429
AGATTCCA	0.00955
AGTCACGC	0.426
CAAGAGTC	0.296
AATACAGG	0.111
TACGCCAA	-0.241
AGCGATTC	0.168
GAGACTCA	0.36
ACTACAAC	0.212
AACTATGA	0.22
ACTCCACA	0.277
GGGAGTCA	0.47
GAGGCGGC	0.0803
AAAAAAGC	-0.19
ACCCATGG	0.211
CTTGCTGC	-0.113
CTGATTCC	0.261

Sequence	PBM E-score
CGAGTCCG	0.286
AATGCTGA	0.027
CGTACCCA	0.16
GGATATGA	0.289
ATAATCAC	0.308
CTCCAATC	0.0374
CCTGACAC	0.188
AACTCATA	0.141
CACTCCTC	0.183
GAGGGTGA	0.153
ACCCAGGT	0.0206
CCTAAGCA	-0.108
AACTGCTG	-0.0272
CACCGCCC	0.293
CGGCCAAC	0.0556
AAATCATT	-0.011
GTACACAC	0.261
GGTGCAAC	-0.183
GCCTTCAC	-0.0812
CCAATACG	-0.209
GGCGAAGA	-0.152
CGATTTAG	-0.0352
CAGATGTC	0.105
ACTTCTAT	-0.0176
ATCACCCA	0.223

Sequence	PBM E-score
AGCTGACT	0.413
GGCACATA	0.13
AGGGCTCG	-0.079
CCTGTGCA	-0.0814
CCAATGGG	-0.103
ATCTTAGG	-0.132
GATATATC	0.0354
ACTCACGC	0.366
CACATGAG	0.065
CGTCGGCC	-0.143
GAGAAAGA	-0.167
GATTGGCA	-0.056
CAAACAGG	0.0517
ACTTTGAG	0.0115
ATTCACAG	-0.0154
ACTGGCTG	0.0954
ATGAAGTG	-0.149
ATCTTGGA	0.0371
AACCACCT	0.0827
CACCCACA	0.241
CCAGGTTA	-0.0596
CGGCGTGA	0.142
AAAATTCA	-0.128
AGTCATAC	0.407
CCGGACTA	0.108

Sequence	PBM E-score
CGATATGA	0.125
ATAATATA	0.3
AGAGCCCT	-0.165
ATCACACA	0.282
AATAGTCA	0.344
ACTATGAG	0.181
ATGGTAGG	0.104
ATTCACCC	0.135
GAGTCAAA	0.312
AGAGTCAA	0.112
ACCTTCTG	0.167
AAACCACG	-0.079
GGACTAAA	-0.248
ATAATCAG	0.0967
CAGTTACG	-0.125
ATTTTATC	-0.13
CACTTGAA	-0.042
TGCACGCA	-0.0577
CAATCAAG	0.00756
CATCATAC	0.216
CGACCCAA	0.14
ACGAGTAG	0.0242
CGAGTCTA	-0.0817
TATACCCA	0.0126
GACCCACC	0.224

Sequence	PBM E-score
CATCCGAG	0.15
ACACTCCC	0.0331
AATGCGCG	0.193
AATGGCTC	0.137
CGACTCAC	0.448
GTGACCCA	0.267
CCGCAGTA	0.0424
GATCAGGC	-0.00147
CCAACGCC	-0.203
ACTCCGAG	0.357
AAATAGTC	0.0418
AATGACTG	0.271
CTTGGCCA	-0.0546
AGACTCAT	0.353
CAGGAGTC	0.373
ACATGACA	0.206
GCACACAC	0.178
ACTACAAG	-0.00586
TGACTCCA	0.48
CCATAGGC	-0.172
ACGGTCAC	-0.0582
GTCACAAA	-0.0213
